Reference: PubChem BioAssay (EPA / NIEHS)
Calls of active or inactive are those of the source. The calls were made as follows: active = hit-call score of the fitted dose curve at least 0.9, where 1 is the maximum; inactive = score below 0.9.

Assays:
Details in all cases: mRNA level, 48 h; actives raise or lower the signal
[1] = read-out: JUN Transcription Factor, JUN (gene 3725); experiment: LTEA_HepaRG_JUN: Life Technologies and Expression Analysis (LTEA) Assay for JUN Transcription Factor using HepaRG (AID 2283513)
In short: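 Gene-expression endpoint: JUN mRNA (qRT-PCR, normalized to three reference genes) in HepaRG cultures treated 48 h with chemicals, duplicate wells, 100 uM maximum with half-log dilutions; bidirectional fitting relative to 0.5% DMSO.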

[2] = read-out: Lipase C (LIPC), LIPC (gene 3990); experiment: LTEA_HepaRG_LIPC: Life Technologies and Expression Analysis (LTEA) Assay for Lipase C (LIPC) using HepaRG (AID 2283514)
In short: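 HepaRG, 48 h exposure, 8-pt half-log series from 100 uM in 0.5% DMSO, duplicates. Readout: LIPC mRNA by Fluidigm qRT-PCR, housekeeping-normalized (ACTB/GAPDH/POLR2A). Gain or loss fitted bidirectionally against DMSO baseline.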

[3] = read-out: MicroRNA 122 (MIR122), gene 406906; experiment: LTEA_HepaRG_MIR122: Life Technologies and Expression Analysis (LTEA) Assay for MicroRNA 122 (MIR122) using HepaRG (AID 2283516); also: the transcript read is the microRNA miR-122
In short: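 Changes in transcript abundance, up or down relative to 0.5% DMSO vehicle, were scored after 48 h chemical treatment of HepaRG cells (maximum 100 uM). Quantification used TaqMan qRT-PCR normalized to housekeeping genes.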

[4] = read-out: matrix metalloproteinase-10 (MMP10), MMP10 (gene 4319); experiment: LTEA_HepaRG_MMP10: Life Technologies and Expression Analysis (LTEA) Assay for matrix metalloproteinase-10 (MMP10) using HepaRG (AID 2283517)
In short: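 Transcript levels come from Fluidigm qRT-PCR normalized to three housekeeping genes, with curves fitted bidirectionally against 0.5% DMSO. Human HepaRG cells were dosed for 48 hours at concentrations up to 100 uM.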

MYC, MYC (gene 4609) = experiment: LTEA_HepaRG_MYC: Life Technologies and Expression Analysis (LTEA) Assay for MYC using HepaRG (AID 2283518)
In short: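 MYC transcript changes, up or down relative to 0.5% DMSO, from TaqMan qRT-PCR normalized to three housekeeping genes. Human HepaRG cultures received chemicals for 48 h at eight half-log concentrations up to 100 uM, in duplicate.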

[5] = read-out: matrix metalloproteinase-3 (MMP3), MMP3 (gene 4314); experiment: LTEA_HepaRG_MMP3: Life Technologies and Expression Analysis (LTEA) Assay for matrix metalloproteinase-3 (MMP3) using HepaRG (AID 2283519)
In short: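 qRT-PCR read-out of MMP3 mRNA (normalised to three housekeeping genes) in HepaRG liver cells after 48 h chemical exposure; 8-point half-log series, top 100 uM, 0.5% DMSO vehicle. Bidirectional curve fitting against DMSO baseline.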

[6] = read-out: Paternally Expressed 10 (PEG10), PEG10 (gene 23089); experiment: LTEA_HepaRG_PEG10: Life Technologies and Expression Analysis (LTEA) Assay for Paternally Expressed 10 (PEG10) using HepaRG (AID 2283520);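 as to AC50: PEG10 transcript by qRT-PCR normalised to ACTB GAPDH and POLR2A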
In short: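 After 48 h exposure of differentiated HepaRG cells (0.5% DMSO vehicle, eight concentrations up to 100 uM, duplicates), PEG10 mRNA was measured by TaqMan qRT-PCR. Values were normalised to endogenous control genes and analysed bidirectionally against vehicle.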

[7] = read-out: Nuclear factor NF-kappa-B p105 subunit (Homo sapiens) (UniProt P19838); experiment: LTEA_HepaRG_NFKB1: Life Technologies and Expression Analysis (LTEA) Assay for Nuclear Factor Kappa B Subunit 1 (NFKB1) using HepaRG (AID 2283521);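 also: TaqMan qRT-PCR transcript normalised to ACTB GAPDH and POLR2A housekeeping genes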
In short: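 Differentiated human HepaRG cells were exposed for 48 h in serum-free induction medium to eight concentrations (top 100 uM, half-log steps, 0.5% DMSO), in duplicate. NFKB1 mRNA was measured by TaqMan qRT-PCR, normalized to ACTB/GAPDH/POLR2A, and fitted bidirectionally against DMSO.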

[8] = read-out: Protein phosphatase 2A (PPP2R4), PTPA (gene 5524); experiment: LTEA_HepaRG_PPP2R4: Life Technologies and Expression Analysis (LTEA) Assay for Protein phosphatase 2A (PPP2R4) using HepaRG (AID 2283522)
In short: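 Using HepaRG cultures maintained in 0.5% DMSO, chemicals are tested 48 h at up to 100 uM in duplicate. Induction or suppression of PPP2R4 mRNA, measured by qRT-PCR, is fitted bidirectionally against the vehicle baseline.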

[9] = read-out: solute carrier (SLC22A1), SLC22A1 (gene 6580); experiment: LTEA_HepaRG_SLC22A1: Life Technologies and Expression Analysis (LTEA) Assay for solute carrier (SLC22A1) using HepaRG (AID 2283524)
In short: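 qRT-PCR readout (TaqMan, Fluidigm arrays) of SLC22A1 transcript, normalized to three housekeeping genes; bidirectional curve fit relative to 0.5% DMSO vehicle. Differentiated human HepaRG cells, 48 h chemical exposure, top concentration 100 uM, half-log steps, eight points.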

[10] = read-out: Pyruvate Dehydrogenase Kinase 4 (PDK4), PDK4 (gene 5166); experiment: LTEA_HepaRG_PDK4: Life Technologies and Expression Analysis (LTEA) Assay for Pyruvate Dehydrogenase Kinase 4 (PDK4) using HepaRG (AID 2283525)
In short: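 HepaRG (human liver line), 48 h chemical exposure, 8-pt half-log CRC top 100 uM, 0.5% DMSO vehicle, duplicates. Readout: TaqMan qRT-PCR of PDK4 mRNA, housekeeping-normalized; gain/loss fit relative to DMSO baseline.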

[11] = read-out: NAD(P)H dehydrogenase [quinone] 1 (NQO1), NQO1 (gene 1728); experiment: LTEA_HepaRG_NQO1: Life Technologies and Expression Analysis (LTEA) Assay for NAD(P)H dehydrogenase [quinone] 1 (NQO1) using HepaRG (AID 2283526)
In short: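 In this assay, gene expression is read by qRT-PCR after 48 h exposure of HepaRG cells to eight concentrations (max 100 uM, half-log) in 0.5% DMSO. Each chemical runs in duplicate, and activity is scored relative to vehicle.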

[12] = read-out: Nuclear factor erythroid 2-related factor 2 (Homo sapiens) (UniProt Q16236); experiment: LTEA_HepaRG_NFE2L2: Life Technologies and Expression Analysis (LTEA) Assay for Nuclear factor erythroid 2-related factor 2 (NFE2L2) Transcription Factor using HepaRG (AID 2283527);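 also: TaqMan qRT-PCR transcript level normalised to ACTB GAPDH and POLR2A housekeeping genes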
In short: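 HepaRG, 48 h dosing, 8-pt half-log series from 100 uM in 0.5% DMSO, duplicates. Read-out: NFE2L2 mRNA by qRT-PCR (ACTB/GAPDH/POLR2A normalization). Bidirectional curve fit vs DMSO baseline.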

[13] = read-out: succinate dehydrogenase complex iron sulfur subunit B (SDHB), SDHB (gene 6390); experiment: LTEA_HepaRG_SDHB: Life Technologies and Expression Analysis (LTEA) Assay for succinate dehydrogenase complex iron sulfur subunit B (SDHB) using HepaRG (AID 2283528)
In short: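 HepaRG, 48 h exposure, 8-pt half-log series from 100 uM in 0.5% DMSO, duplicates. Readout: SDHB mRNA by Fluidigm qRT-PCR vs housekeeping genes; bidirectional fit relative to DMSO.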

[14] = read-out: solute carrier (SLCO1B1), SLCO1B1 (gene 10599); experiment: LTEA_HepaRG_SLCO1B1: Life Technologies and Expression Analysis (LTEA) Assay for solute carrier (SLCO1B1) using HepaRG (AID 2283530)
In short: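 SLCO1B1 transcript levels were quantified by TaqMan qRT-PCR using three housekeeping genes for normalization. This followed 48 h chemical exposure (100 uM top, half-log, 8 points, 0.5% DMSO) of HepaRG liver cells, with gain or loss fitted relative to DMSO.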

[15] = read-out: sulfotransferase 2A1 (SULT2A1), SULT2A1 (gene 6822); experiment: LTEA_HepaRG_SULT2A1: Life Technologies and Expression Analysis (LTEA) Assay for sulfotransferase 2A1 (SULT2A1) using HepaRG (AID 2283531)
In short: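 Expression change of SULT2A1, by qRT-PCR with three housekeeping-gene normalization, was scored bidirectionally versus DMSO. Cells: differentiated HepaRG, dosed in duplicate for 48 h across 8 points, highest 100 µM, half-log dilution, 0.5% DMSO.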

[16] = read-out: Transforming Growth Factor (TGFA), TGFA (gene 7039); experiment: LTEA_HepaRG_TGFA: Life Technologies and Expression Analysis (LTEA) Assay for Transforming Growth Factor (TGFA) using HepaRG (AID 2283532)
In short: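 qRT-PCR read-out of TGFA transcript, normalized to three housekeeping genes, fitted bidirectionally against 0.5% DMSO baseline. Human HepaRG cultures received chemicals for 48 h at eight half-log concentrations, top 100 uM.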

[17] = read-out: Lipoprotein lipase (LPL), LPL (gene 4023); experiment: LTEA_HepaRG_LPL: Life Technologies and Expression Analysis (LTEA) Assay for Lipoprotein lipase (LPL) using HepaRG (AID 2283515)
In short: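 HepaRG, 48 h exposure, 8-pt half-log dilutions from 100 uM, 0.5% DMSO vehicle, duplicates; qRT-PCR (Fluidigm array) of LPL mRNA vs housekeeping genes; bidirectional curve fit relative to DMSO baseline.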

[18] = read-out: Phosphatase and tensin (PTEN), PTEN (gene 5728); experiment: LTEA_HepaRG_PTEN: Life Technologies and Expression Analysis (LTEA) Assay for Phosphatase and tensin (PTEN) using HepaRG (AID 2283523)
In short: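 HepaRG, 48 h exposure, 8-pt half-log series from 100 uM top, 0.5% DMSO vehicle, duplicates. Readout: Fluidigm qRT-PCR of PTEN transcript; housekeeping normalization (ACTB, GAPDH, POLR2A). Gain or loss fitted relative to DMSO baseline.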

[19] = read-out: Signal transducer and activator of transcription 3 (Homo sapiens) (UniProt P40763); experiment: LTEA_HepaRG_STAT3: Life Technologies and Expression Analysis (LTEA) Assay for Signal transducer and activator of transcription (STAT3) using HepaRG (AID 2283529)
In short: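 HepaRG, 48 h exposure, 8-pt half-log series (top 100 uM), 0.5% DMSO vehicle, duplicates. Readout: STAT3 transcript by Fluidigm qRT-PCR, housekeeping-normalized; bidirectional fit vs DMSO baseline.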

Nuclear factor erythroid 2-related factor 2 (Homo sapiens), sequence (Q16236 whole entry, looked up): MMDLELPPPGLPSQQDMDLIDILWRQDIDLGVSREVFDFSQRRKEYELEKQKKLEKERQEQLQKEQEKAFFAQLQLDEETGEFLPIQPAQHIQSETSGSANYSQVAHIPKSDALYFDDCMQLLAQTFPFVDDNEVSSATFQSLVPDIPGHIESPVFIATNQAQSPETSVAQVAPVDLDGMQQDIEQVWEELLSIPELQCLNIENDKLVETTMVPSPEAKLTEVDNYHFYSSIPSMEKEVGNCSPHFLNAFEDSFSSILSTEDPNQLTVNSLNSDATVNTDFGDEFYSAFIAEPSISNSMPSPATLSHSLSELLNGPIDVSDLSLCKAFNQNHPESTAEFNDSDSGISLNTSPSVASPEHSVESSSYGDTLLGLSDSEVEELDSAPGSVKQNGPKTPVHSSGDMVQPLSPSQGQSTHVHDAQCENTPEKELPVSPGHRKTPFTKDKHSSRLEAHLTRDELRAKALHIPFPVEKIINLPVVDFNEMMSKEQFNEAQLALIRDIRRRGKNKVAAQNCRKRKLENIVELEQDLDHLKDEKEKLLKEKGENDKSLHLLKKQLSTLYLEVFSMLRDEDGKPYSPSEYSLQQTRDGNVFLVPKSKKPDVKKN
Nuclear factor NF-kappa-B p105 subunit (Homo sapiens), sequence (P19838 whole entry, looked up): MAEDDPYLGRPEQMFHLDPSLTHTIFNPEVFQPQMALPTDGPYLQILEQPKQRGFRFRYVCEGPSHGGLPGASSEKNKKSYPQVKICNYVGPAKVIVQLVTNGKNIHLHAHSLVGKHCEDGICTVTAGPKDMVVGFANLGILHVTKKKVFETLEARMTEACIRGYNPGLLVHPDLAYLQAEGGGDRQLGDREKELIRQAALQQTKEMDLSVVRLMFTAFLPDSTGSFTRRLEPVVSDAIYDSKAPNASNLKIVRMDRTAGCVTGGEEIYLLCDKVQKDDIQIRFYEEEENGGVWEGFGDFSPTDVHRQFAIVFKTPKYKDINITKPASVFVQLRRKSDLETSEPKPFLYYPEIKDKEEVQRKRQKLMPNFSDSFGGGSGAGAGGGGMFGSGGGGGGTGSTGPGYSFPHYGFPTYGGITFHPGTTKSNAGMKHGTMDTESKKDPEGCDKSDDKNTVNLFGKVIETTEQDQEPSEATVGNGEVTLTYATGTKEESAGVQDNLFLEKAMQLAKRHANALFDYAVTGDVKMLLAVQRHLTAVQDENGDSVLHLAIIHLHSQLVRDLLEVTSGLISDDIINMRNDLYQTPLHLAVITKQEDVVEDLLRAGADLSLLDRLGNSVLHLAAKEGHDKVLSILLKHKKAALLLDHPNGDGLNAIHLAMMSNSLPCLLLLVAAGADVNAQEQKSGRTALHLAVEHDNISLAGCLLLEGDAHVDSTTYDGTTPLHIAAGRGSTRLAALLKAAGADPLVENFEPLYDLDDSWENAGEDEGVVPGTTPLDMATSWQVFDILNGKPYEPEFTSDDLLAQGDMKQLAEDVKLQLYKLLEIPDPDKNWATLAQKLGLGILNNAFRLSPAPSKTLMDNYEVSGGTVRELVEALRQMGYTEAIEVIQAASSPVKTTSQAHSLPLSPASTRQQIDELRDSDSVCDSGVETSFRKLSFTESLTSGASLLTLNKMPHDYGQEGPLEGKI
Signal transducer and activator of transcription 3 (Homo sapiens), sequence (P40763 whole entry, looked up): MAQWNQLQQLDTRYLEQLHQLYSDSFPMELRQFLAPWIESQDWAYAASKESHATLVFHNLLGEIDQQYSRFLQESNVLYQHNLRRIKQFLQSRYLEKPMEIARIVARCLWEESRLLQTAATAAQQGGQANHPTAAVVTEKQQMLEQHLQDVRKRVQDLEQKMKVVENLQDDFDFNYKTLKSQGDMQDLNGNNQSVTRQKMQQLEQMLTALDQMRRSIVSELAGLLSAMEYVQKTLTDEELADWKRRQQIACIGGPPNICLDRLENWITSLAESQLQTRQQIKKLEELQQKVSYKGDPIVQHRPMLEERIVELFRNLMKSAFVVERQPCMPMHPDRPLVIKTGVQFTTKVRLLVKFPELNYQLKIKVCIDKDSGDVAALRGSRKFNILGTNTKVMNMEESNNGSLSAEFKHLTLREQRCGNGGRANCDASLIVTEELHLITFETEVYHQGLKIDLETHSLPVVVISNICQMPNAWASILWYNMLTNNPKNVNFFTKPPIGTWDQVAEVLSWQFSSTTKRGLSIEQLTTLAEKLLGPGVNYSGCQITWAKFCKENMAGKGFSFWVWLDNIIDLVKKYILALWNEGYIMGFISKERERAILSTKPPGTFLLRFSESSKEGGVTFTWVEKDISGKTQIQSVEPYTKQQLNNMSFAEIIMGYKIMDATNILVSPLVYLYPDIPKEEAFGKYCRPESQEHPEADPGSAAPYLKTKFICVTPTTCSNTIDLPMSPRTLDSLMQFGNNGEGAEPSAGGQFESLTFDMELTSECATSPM

## C=CC1(C)OC(=O)N(c2cc(Cl)cc(Cl)c2)C1=O (stereo unspecified)
[1]
  outcome: inactive
[2]
  outcome: inactive
[3]
  outcome: inactive
[4]
  outcome: inactive
MYC, MYC (gene 4609)
  outcome: inactive
[5]
  outcome: inactive
[6]
  AC50: 34.1 µM (active)
[7]
  outcome: inactive
[8]
  outcome: inactive
[9]
  outcome: inactive
[10]
  AC50: 50 µM (active)
[11]
  outcome: inactive
[12]
  outcome: inactive
[13]
  outcome: inactive
[14]
  outcome: inactive
[15]
  AC50: 28 µM (active)
[16]
  outcome: inactive

## CCNc1nc(Cl)nc(NCC)n1
[1]
  outcome: inactive
[2]
  outcome: inactive
[17]
  outcome: inactive
[3]
  outcome: inactive
[4]
  outcome: inactive
MYC, MYC (gene 4609)
  outcome: inactive
[5]
  outcome: inactive
[6]
  outcome: inactive
[8]
  outcome: inactive
[18]
  outcome: inactive
[9]
  outcome: inactive
[10]
  outcome: inactive
[11]
  outcome: inactive
[12]
  outcome: inactive
[13]
  outcome: inactive
[19]
  outcome: inactive
[14]
  outcome: inactive
[15]
  outcome: inactive
[16]
  outcome: inactive

## CCCCC(CC)COC(=O)c1ccccc1C(=O)OCC(CC)CCCC (stereo unspecified)
[1]
  outcome: inactive
[2]
  outcome: inactive
[17]
  outcome: inactive
[3]
  outcome: inactive
[4]
  outcome: inactive
MYC, MYC (gene 4609)
  outcome: inactive
[5]
  outcome: inactive
[6]
  outcome: inactive
[7]
  outcome: inactive
[8]
  outcome: inactive
[9]
  outcome: inactive
[10]
  outcome: inactive
[11]
  outcome: inactive
[12]
  outcome: inactive
[13]
  outcome: inactive
[14]
  outcome: inactive
[15]
  outcome: inactive
[16]
  outcome: inactive

## Cc1cc(Cl)ccc1OCC(=O)O
[1]
  outcome: inactive
[2]
  outcome: inactive
[17]
  outcome: inactive
[3]
  outcome: inactive
[4]
  outcome: inactive
MYC, MYC (gene 4609)
  outcome: inactive
[5]
  outcome: inactive
[6]
  AC50: 9.94 µM (active)
[8]
  outcome: inactive
[9]
  outcome: inactive
[10]
  AC50: 35.5 µM (active)
[11]
  outcome: inactive
[12]
  outcome: inactive
[13]
  outcome: inactive
[14]
  outcome: inactive
[15]
  AC50: 85.8 µM (active)
[16]
  outcome: inactive
